Values joined by “and” are separate entries in the source; they are usually repeats but may differ in a detail not shown here. Identical values can stand only once. The whole screen tested about 270,000 compounds, of which about 5,800 (2.1%) were called active. About 16% were inconclusive and are not listed. This is one part of a sample in which actives are shown more often than they occur. The call rests on the fitted dose curve; in most records, active means well fitted inhibition curve with a large enough effect; inconclusive means small, poorly fitted or top-dose-only effect; inactive means flat fitted curve, though single readings scatter.
On the % scale 0 is the no-effect control and ±100 the full control effect; potency means the concentration at half of the fitted maximal effect.

Chain of Microtubule-associated protein tau (Homo sapiens) (P10636 561-689 P618L limits assumed): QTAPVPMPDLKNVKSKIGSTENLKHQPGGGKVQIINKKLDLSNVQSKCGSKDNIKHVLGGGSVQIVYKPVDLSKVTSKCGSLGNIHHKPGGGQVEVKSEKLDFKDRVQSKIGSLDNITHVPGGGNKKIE

This assay deals with Microtubule-associated protein tau (Homo sapiens) (UniProt P10636). The experiment in a line: qHTS for Inhibitors of Tau Fibril Formation, Thioflavin T Binding. Further: nearly all actives have a fitted effect of over 55% in size. The note with it: recombinant tau K18 P301L (four-repeat tau fragment), heparin-induced fibrillization, ThT fluorescence; series mostly up to 57.4 µM; activity, negative = inhibition: at the top concentration. In outline:
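Tau K18 P301L fragment (15 uM unlabeled plus 0.24 uM Alexa 594-labeled) in 100 mM sodium acetate pH 7 with compound, fibrillization induced by 20 uM heparin for 6 hr at 37 C. Thioflavin T (30 uM) added, fluorescence read after 1 hr (ex 450, em 510 nm).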
A general note: In qHTS, concentration-response curves come from the screen itself.
Regarding `O=C(COc1ccccc1F)Nc1ccc(C(=O)OCc2cc(=O)n3nc(C4CC4)sc3n2)cc1`, the “activity, negative = inhibition” value was -5.48% (inactive).

With `Cc1cccc(S(=O)(=O)c2cn(Cc3ccccc3)c3cc(N4CCOCC4)c(F)cc3c2=O)c1`, the “activity, negative = inhibition” value is -7.93% (inactive).

Consider `O=C(NC1CC(=O)N(c2ccccc2)C1)c1ccco1` (centres undefined), for which the “activity, negative = inhibition” value is 4.55% (inactive).

Regarding `Cc1ccnc(-n2sc3ccccc3c2=O)n1`, the Potency is 14.1 µM (active).

Turning to `CC1=Nc2cc(C(=O)NCc3ccc(C)cc3)ccc2Sc2ccc(Cl)cc21`, the “activity, negative = inhibition” value is -7.16% (inactive).

`O=[N+]([O-])c1cccc(C2=NCCS2)c1`: the “activity, negative = inhibition” value is 4.06% (inactive).

Consider `CN(CC(=O)Nc1ccc(N2CCOCC2)cc1)CC(=O)Nc1ccccc1[N+](=O)[O-]`, for which the “activity, negative = inhibition” value is -7.06% (inactive).

Regarding `COc1cc(C2C(C(=O)OCCC#N)=C(C)NC3=C2S(=O)(=O)c2ccccc23)cc(OC)c1OC` (centres undefined), the “activity, negative = inhibition” value is 1.33% (inactive).

On to `CN(Cc1ccccc1)c1ncnc2onc(-c3ccc(F)cc3)c12`, for which the “activity, negative = inhibition” value was -8.33% (inactive).

On to `CC1(C)CC(=O)c2ccc(O)cc2O1`, for which the “activity, negative = inhibition” value was -1.2% (inactive).

With `O=C(O)c1ccccc1C(=O)Nc1ccccc1[N+](=O)[O-]`, the “activity, negative = inhibition” value is -2.3% (inactive).

As to `CCOC(=O)Nc1ccccc1N1C(=O)c2ccccc2C1=O`, the “activity, negative = inhibition” value was -1.89% (inactive).

On to `COc1cccc(CC(=O)Nc2ccc(-c3csc(C)n3)cc2)c1`, for which the “activity, negative = inhibition” value is -4.12% (inactive).

Turning to `O=C(CSc1nc(=O)[nH]c2c1CCCC2)Nc1cc(C(F)(F)F)ccc1Cl`, the “activity, negative = inhibition” value was 1.77% (inactive).

Regarding `O=C(CSc1nc2ccc([N+](=O)[O-])cc2[nH]1)c1ccc(Cl)cc1`, the “activity, negative = inhibition” value was -14.3% (inactive).

On to `O=C(Nc1ccc(C(=O)OCc2cc(=O)n3nc(C4CC4)sc3n2)cc1)c1ccc(F)cc1`, for which the “activity, negative = inhibition” value is 6.18% (inactive).

For `CCN(Cc1ccccc1)C(=O)c1cn(-c2cccc(OC)c2)c(=O)c2ccccc12`, the “activity, negative = inhibition” value is -12% (inactive).

Consider `Cc1ccc(-c2csc(NNC(=O)c3ccccc3)n2)cc1`, for which the Potency was 12.6 µM (active).

`CCCc1nn2c(=O)cc(COC(=O)c3ccc(NC(=O)C(C)Oc4ccccc4)cc3)nc2s1` (centres undefined): the “activity, negative = inhibition” value is -5.44% (inactive).

In the case of `O=C(Cn1c[n+](CC(=O)c2ccc([N+](=O)[O-])cc2)cn1)c1ccc([N+](=O)[O-])cc1`, the Potency was 12.6 µM (active) and 20 µM (active).

For the molecule `COc1cccc(C(=O)NCc2ccc3c(c2)CCN3C(=O)c2ccncc2)c1`, the “activity, negative = inhibition” value was -1.82% (inactive).

Regarding `COc1cc(OC)c(NC(=O)Cc2ccc(-n3c(C)nc4cccnc43)cc2)cc1Cl`, the “activity, negative = inhibition” value was -1.35% (inactive).

For the molecule `CCc1ccc(/C=C2\SC(N3CCOCC3)=NC2=O)cc1`, the “activity, negative = inhibition” value was -5.76% (inactive).

As for `Cc1cc(C)n(-c2ccc(C(=O)O)cc2[N+](=O)[O-])n1`, the “activity, negative = inhibition” value was 2.36% (inactive).

For `Fc1cc(F)c2nc(Nc3nc4c(F)cccc4s3)sc2c1`, the “activity, negative = inhibition” value is 4.52% (inactive).

`Cc1ccc(NC(=O)c2ccc(CN3CC(=O)N4CCCCC4C3=O)cc2)c(Cl)c1` (centres undefined): the “activity, negative = inhibition” value was -11.5% (inactive).

`COC(=O)c1cc(NC(=O)c2cnc(SC)nc2-c2ccccc2)cc(C(=O)OC)c1`: the “activity, negative = inhibition” value was -2.89% (inactive).

For the molecule `CCOc1ccc2cc(C#N)c(SCC(=O)OC)nc2c1`, the Potency was 3.16 µM (active).

As to `O=C(CCc1nc(CN2CCN(S(=O)(=O)c3ccc(Cl)cc3)CC2)no1)N1CCCCC1`, the “activity, negative = inhibition” value is -2.38% (inactive).

`O=[N+]([O-])c1cc(S(=O)(=O)Nc2cccc(Cl)c2)ccc1N=Nc1c(O)[nH]c2ccccc12`: the Potency was 10 µM (active).

For `CC1CN(C(=O)N2CCC(C(=O)NCc3ccco3)CC2)c2cc(Cl)ccc2O1` (centres undefined), the Potency is 31.6 µM (active).

With `CC(C)CCNC(=O)CSc1nc2ccccc2nc1Cc1ccc(Cl)cc1`, the “activity, negative = inhibition” value is 5.97% (inactive).

With `COc1ccc(-c2nc(SCC(=O)N3CCCCC3C)n[nH]2)cc1` (centres undefined), the “activity, negative = inhibition” value was -11.1% (inactive).

As to `CN(C)S(=O)(=O)c1cccc(C(=O)Nc2cccnc2)c1`, the “activity, negative = inhibition” value is 9.97% (inactive).

The values are drawn from PubChem BioAssay AID1460 (National Center for Advancing Translational Sciences (NCATS), 2008).
